# Sampled rows, rich in hits. Any-hit rate of the full collection: about 3.1%.
# 12-hLO inh: qHTS Assay for Inhibitors of 12-hLO (12-human lipoxygenase); purified 12-hLO, xylenol orange hydroperoxide absorbance; Potency, µM (series often up to 57.1 µM), most hits filed as inhibitors; actives 0.12% (n = 150,000); also: nearly all actives have a fitted effect of over 55% in size
# Target sequence (P18054 whole entry, looked up): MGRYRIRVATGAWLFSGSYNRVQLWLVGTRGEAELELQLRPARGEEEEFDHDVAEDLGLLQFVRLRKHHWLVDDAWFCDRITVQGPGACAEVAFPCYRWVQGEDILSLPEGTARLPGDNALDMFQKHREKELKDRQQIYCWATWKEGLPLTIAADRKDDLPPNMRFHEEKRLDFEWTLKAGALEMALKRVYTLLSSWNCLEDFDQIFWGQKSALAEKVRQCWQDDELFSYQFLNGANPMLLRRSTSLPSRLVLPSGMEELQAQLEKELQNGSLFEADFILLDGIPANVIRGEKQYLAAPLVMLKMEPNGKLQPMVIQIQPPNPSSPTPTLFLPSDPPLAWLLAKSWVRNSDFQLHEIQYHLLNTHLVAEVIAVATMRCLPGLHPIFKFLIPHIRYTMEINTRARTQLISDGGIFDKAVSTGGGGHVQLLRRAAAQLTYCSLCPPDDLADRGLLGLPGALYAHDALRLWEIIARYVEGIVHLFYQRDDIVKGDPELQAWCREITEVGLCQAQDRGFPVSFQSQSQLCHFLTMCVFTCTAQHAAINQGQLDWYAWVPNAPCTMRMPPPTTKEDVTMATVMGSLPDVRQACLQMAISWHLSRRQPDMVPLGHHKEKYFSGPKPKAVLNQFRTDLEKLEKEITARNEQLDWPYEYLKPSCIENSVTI
#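 150 nM 12hLO, 25 mM Hepes pH 7.0 + 0.01% Triton X-100; cpd preinc 15 min RT; 40 uM arachidonic acid, 30 min RT; Fe-XO 30 min; A573/A405 ratio as read-out.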
# PNC inhibitor: High Content Assay for Compounds that inhibit the Assembly of the Perinucleolar Compartment; PC3M PTB-GFP, PNC prevalence imaging, 16 h; stronger effect = lower value; activity change (PNC), negative = inhibition, % at 10 µM; AID 2417, 2010; actives 3.1% (n = 140,000);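 active = readout at or below -70, meaning at least 70% loss of cells showing the perinucleolar compartment, a nuclear body marking cancer cells; inconclusive = readout between -30 and a set limit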
#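 Compounds are pinned in duplicate onto adhered PC3M cells stably expressing GFP-tagged PTB and incubated 16 h at 37 C. Cells are then fixed, nuclei stained with Hoechst, and PNC-positive cells counted.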
# ALOX15B inhib: qHTS Assay for Inhibitors of 15-hLO-2 (15-human lipoxygenase 2); Polyunsaturated fatty acid lipoxygenase ALOX15B (Homo sapiens), O15296; purified 15hLO-2, xylenol orange hydroperoxide absorbance; Potency, µM (titrated, usually from 57.1 µM), usual class: inhibitors; actives 0.56% (n = 110,000); AID 881, 2007; also: nearly all actives have a fitted effect of over 60% in size
#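 Purified human 15hLO-2 (50 nM) preincubated 15 min with compound, then 45 uM arachidonic acid for 90 min at RT in 25 mM Hepes pH 7.5, 0.01% Triton X-100. Hydroperoxide detected by Fe-xylenol orange; 573/405 nm absorbance ratio.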
# Numbers stand for hits; . = inactive; ? = inconclusive; / = no result given; [ ] = another dose, or the depositor's remark. Unless noted, calls follow the shape of the dose curve; as a rule, active = well fitted curve in the direction sought with a large enough effect; inconclusive = small, poorly fitted or top-dose-only effect, or another doubt; inactive = no such curve, though single readings can be large; an effect the other way counts as inactive or inconclusive.
SMILES,12-hLO inh,PNC inhibitor,ALOX15B inhib
CC(C)(C)NC(=O)[C@H]1CN(Cc2cccnc2)CCN1C[C@@H](O)C[C@@H](Cc1ccccc1)C(=O)N[C@H]1c2ccccc2C[C@H]1O,.[0.00818 µM],/,.[0.0915 µM]
O=C(NCc1cccs1)C1CCCN(S(=O)(=O)c2cccs2)C1 (centres undefined),.,.,.
Cc1ccc(N2CC(C(=O)NCc3cccnc3)CC2=O)cc1 (centres undefined),.,.,.
CCOc1ccccc1CSc1nc2ccccc2[nH]1,.,.,/
O=C(c1cccc(F)c1)N1CCC2(CCCN(c3cccc(-c4ccccc4)c3)C2)CC1,.,/,.
COC(=O)c1cn(CC(=O)NC2CCCCC2)c2ccccc12,.,.,.
CSC(N)=NCCC[C@@H](N)C(=O)O,.,/,.
Cc1ccc(S(=O)(=O)O)cc1C,.,/,.
CSc1nncc(/C(C)=N\Nc2ccccc2)n1,.,.,?
CN1CCN(c2ncc3nc(-c4ccc(Cl)cc4)c(=O)n(Cc4ccc(F)cc4)c3n2)CC1,/,/,.
Cc1nn(CCC(=O)NNC(=S)NCC(C)C)c(C)c1Br,.,-112,.
Nc1nonc1C(=O)NCCNC(=O)c1ccccc1F,.,.,/
O=C(CCN1CCCCC1)N1CCc2c([nH]c3ccccc23)[C@H]1c1cccnc1,.[11.4 µM],/,.[11.4 µM]
CC(C)n1cc(/C=C2\NC(=O)N(c3cccc(Cl)c3)C2=O)c2ccccc21,.,.,.
O=C(CCCOc1ccc(Cl)cc1)N1CCCCCC1,.,-99,.
C/C(=C\C(=O)C(F)(F)F)Nc1cc(C)cc(C)c1,.,-85,.
CN(C)c1ccc(C=Nc2ccccc2C(N)=O)cc1,.,.,.
COc1ccc(C2/C=C\[C@H](O[Si](C)(C)C(C)(C)C)[C@H](C(C)C)CC(=O)N2Cc2ccccc2)cc1 (some centres undefined),.[0.00818 µM],/,.[0.0915 µM]
COc1ccccc1CN1CC2(CCN(S(C)(=O)=O)CC2)C1,.,/,.
COc1ccc(CCNC(=S)Nc2cccc(C)c2C)cc1,?,.,25µM
Cc1c(/C=N\NC(=O)c2ccc([N+](=O)[O-])cc2)cnn1C,.,-109,/
N#Cc1cc(S(=O)(=O)c2ccccc2)c(N)[nH]c1=O,.,-113,.[11.4 µM]
O=C(O)c1ccc(-n2c(-c3cc(-c4ccco4)[nH]n3)n[nH]c2=S)cc1,.,.,.
CCOc1ccccc1CN1CCN(S(=O)(=O)CC)CC1,.,?,.
O=c1c2c([N+](=O)[O-])cc([N+](=O)[O-])cc2sn1-c1ccc(Br)cc1,3.2µM,.,/
SMILES,12-hLO inh,PNC inhibitor,ALOX15B inhib
CCOC(=O)c1c(-c2cccs2)csc1NC(=O)CC(C)C,.,.,.
CS(=O)(=O)c1ccc(-c2cc(Br)sc2-c2ccc(F)cc2)cc1,.,/,.
CC(=O)[C@@H]1[C@H]2[C@H](C(=O)[C@H]3OC[C@@H]2O3)[C@H]2C=Cc3ccccc3N21,.,/,.
Cn1ncc2c(Nc3ccc(-c4ccccc4)cc3)ncnc21,.,-82,.
CCN(CC)C(=O)CN1CCC(n2c(C)nc3cc(C(F)(F)F)ccc32)CC1,.,?,.
N#Cc1cccc(-c2cc(NCc3cccs3)ncn2)c1,.,/,.
CNC(=S)Nc1cc(C(F)(F)F)ccc1Cl,.,-86,/
O[C@H](CNc1ccccn1)c1ccccc1,.[11.4 µM],/,.[11.4 µM]
CCOC(=O)C1CCN(S(=O)(=O)c2ccc(-n3cnnn3)c(C)c2)CC1,.,-100,.
Cc1nc2ccccn2c(=O)c1CCN1CCC(C(=O)c2ccc(F)cc2)CC1,.,.,.
COC(=O)CCCCCN1C(=O)NC(c2ccccc2)C(C(=O)OCc2ccccc2)=C1C (centres undefined),.,-92,.
COc1ccc(OC)c(NS(=O)(=O)c2ccc(N3CCCC3=O)cc2)c1,.,-83,.
CC12C(=O)N(NC(=O)c3ccncc3)C(=O)C1C1C=CC2C1 (centres undefined),.,.,/
CC1=NOC(=O)/C1=C\c1ccc(-c2cc(Cl)ccc2Cl)o1,.,.,2µM
NCCC[C@@H](CC(=O)N[C@@H]1CCCC[C@H]1C(=O)N[C@H](CC(=O)N[C@@H](CCC(=O)O)CC(=O)O)Cc1ccccc1)NC(=O)C[C@H](Cc1ccccc1)NC(=O)[C@@H]1CNCC[C@H]1N,.,/,/
CC(C)(C)OC(=O)NCc1nc(N)n[nH]1,.,-100,/
